Results on 18 molecules are retold here after PubChem BioAssay (NCI).

The nature of assay [1]: NCI Yeast Anticancer Drug Screen. Data for the rad50 strain (AID 155).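 Note: 0% = growth of vehicle-only cultures of the same strain.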 Conditions: S. cerevisiae rad50 strain growth inhibition; at 50.0 µM; active compounds read high. In outline: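 Readout: growth inhibition relative to vehicle-treated cultures. Compound exposure was carried out in a genetically defined yeast strain deficient in DNA damage repair.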
Assay [2] is described as follows: NCI Yeast Anticancer Drug Screen. Data for the mec2-1 strain (AID 157). The following applies: S. cerevisiae mec2-1 strain, at 50.0 µM, active compounds read high. The essentials:
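Compounds were applied to mec2-1 yeast cells. Their growth was then compared with that of vehicle-treated cultures to give growth inhibition.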

Assay [3] is described as follows: NCI Yeast Anticancer Drug Screen. Data for the sgs1 mgt1 strain (AID 161).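 Note: 0% = growth of cultures given vehicle only.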 Conditions: S. cerevisiae sgs1 mgt1 strain, at 50.0 µM, active compounds read high. The essentials: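 This yeast growth screen uses a strain with defined DNA-repair lesions; compound-treated growth is compared with vehicle-treated growth.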
Assay [4] in a line: NCI Yeast Anticancer Drug Screen. Data for the cln2 rad14 strain (AID 165).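 Note: 0% = growth equal to vehicle treated cultures.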 Conditions: S. cerevisiae cln2 rad14 strain, at 50.0 µM, active compounds read high. In outline: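 Strain: cln2 rad14 yeast, altered in cell cycle control and DNA damage repair. Read-out: growth inhibition vs vehicle.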
The nature of assay [5]: NCI Yeast Anticancer Drug Screen. Data for the bub3 strain (AID 167). The following applies: S. cerevisiae bub3 mutant strain, at 50.0 µM, active compounds read high. In outline:
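Readout: yeast growth inhibition, expressed relative to vehicle-only wells. The test organism is a mutant strain from a panel with lesions in DNA repair or checkpoint genes.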

The nature of assay [6]: NCI Yeast Anticancer Drug Screen. Data for the mlh1 rad18 strain (AID 175). The following applies: S. cerevisiae mlh1 rad18 strain growth inhibition; at 50.0 µM; active compounds read high. In outline:
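A repair-deficient yeast strain is exposed to test compound, and growth is scored relative to vehicle-treated controls.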

Compounds without any hit were thinned out: in the full panel of roughly 79,000, 15% have a hit. A number with no mark means an inactive call. Activity calls are given as the source filed them. Cut-off read from the data, not from the text of the source: active = growth inhibition above about 70%; inactive = the rest.

As to `CCc1c2c(c(C)n1C)C(c1ccccc1)=NCC(=O)N2`, the growth inhibition in assay [1] was 8.1%; in assay [2], 21.1%; in assay [3] it was 21.7%; in assay [4], -7.1%; in assay [5] it was 13.4%; in assay [6], 3%.
In the case of `CCOP(=O)(OCC)C(C#N)Cc1ccccc1OC` (stereo not drawn), the growth inhibition in assay [1] is 20.6%; in assay [2], 4.15%; in assay [3], 0.2%; in assay [4], -18.1%; in assay [5] it was 3.3%; in assay [6], 12.7%.
Turning to `COc1cc2c(cc1OC)[C@@H]1C(=O)c3ccc4c(c3O[C@@H]1CO2)C[C@H](C(C)C)O4`, the growth inhibition in assay [1] is -11.2%; in assay [2], -40.2%; in assay [3], -1.45%; in assay [4] it was -9.25%; in assay [5] it was -33.6%; in assay [6] it was 7.2%.
With `CC1(C(=N)N)CCOC1=O` (stereo not drawn), the growth inhibition was 4.4% in assay [1]; 18.5% in assay [2]; -10.8% in assay [3]; 4.5% in assay [4]; -1% in assay [5]; 7.55% in assay [6].
For `CCOC(=O)C1C(C=C(C)C)C1(C)C` (stereo not drawn), the growth inhibition was -14.3% in assay [1]; -17.4% in assay [2]; -8.8% in assay [3]; -10.8% in assay [4]; -16.6% in assay [5]; -3.95% in assay [6].
`COc1cc(C2c3cc4c(cc3OC(C)(O)C2C)OCO4)cc(OC)c1OC` (stereo not drawn): the growth inhibition in assay [1] is 8.8%; in assay [2] it was -1.15%; in assay [3], 9.85%; in assay [4] it was -25.4%; in assay [5], -16.9%; in assay [6], 15.2%.
For the molecule `NC(N)=N/N=C/c1ccc(Cl)c(Cl)c1`, the growth inhibition in assay [1] was 8.45%; in assay [2] it was -3.15%; in assay [3], -8.2%; in assay [4] it was -9.25%; in assay [5] it was -3.6%; in assay [6], 21.4%.
With `COc1ccc2c(c1O)C13C=C(OS(=O)(=O)c4ccc(C)cc4)C=CC1C(C2)N(C)CC3` (stereo not drawn), the growth inhibition in assay [1] is 40.3%; in assay [2], -4.2%; in assay [3] it was 34.9%; in assay [4] it was 13.9%; in assay [5], -1.85%; in assay [6], 3.55%.
Turning to `CC(C)COP(=O)(Cc1ccccc1)OCC(C)C`, the growth inhibition in assay [1] was 8.85%; in assay [2], 5.65%; in assay [3], -0.5%; in assay [4] it was 11.8%; in assay [5] it was 5%; in assay [6], -6.2%.
Consider `CCCOP1(=O)C=C(O)C(Cl)=C(C)C1` (stereo not drawn), for which the growth inhibition in assay [1] is -32.5%; in assay [2] it was -15.4%; in assay [3] it was -42.8%; in assay [4], -12.8%; in assay [5], -19.4%; in assay [6], -46.8%.
`c1ccc(NC2CCN(C3(c4ccccc4)CCCCC3)CC2)cc1`: the growth inhibition in assay [1] is -17.9%; in assay [2] it was -6.8%; in assay [3], -6.85%; in assay [4], -45.6%; in assay [5], -1.75%; in assay [6], -8.1%.
In the case of `CCCCOP(=S)(N1CCCCC1)N1CCCCC1`, the growth inhibition in assay [1] is -8.15%; in assay [2], 3.5%; in assay [3], 5.75%; in assay [4], 8.3%; in assay [5], 2.6%; in assay [6], 0.95%.
As for `COc1ccn(C)c(=O)c1C#N`, the growth inhibition in assay [1] is 3.15%; in assay [2], 0.3%; in assay [3], -6.35%; in assay [4] it was 5.6%; in assay [5], 2.15%; in assay [6], -2.4%.
Turning to `C[C@]12CC[C@H](OC(=O)Cc3ccc(N(CCCl)CCCl)cc3)CC1CC[C@@H]1C2CC[C@]2(C)NC(=O)CCC12` (stereo partly drawn), the growth inhibition in assay [1] was 0.1%; in assay [2], -5.65%; in assay [3], 15.9%; in assay [4], 15.2%; in assay [5], 3.65%; in assay [6], 18.1%.
On to `COc1ccc(-n2c(C)nc3ccccc3c2=O)cc1CN(CCCl)CCCl`, for which the growth inhibition in assay [1] is 4.45%; in assay [2], -3.55%; in assay [3], -8.15%; in assay [4], -22.1%; in assay [5] it was 2.6%; in assay [6], 2.3%.
As to `COc1ccc(CN2CCCN(Cc3ccc(OC)cc3)C2c2ccc(N(CCCl)CCCl)cc2)cc1`, the growth inhibition is 30.3% in assay [1]; 2.4% in assay [2]; 43.8% in assay [3]; 19.8% in assay [4]; -15.3% in assay [5]; 35.8% in assay [6].
Take `C[C@]12CC[C@H]3[C@@H](CC[C@H]4N(CCCl)CCC[C@]34C)[C@@H]1CC[C@@H]2O`: the growth inhibition in assay [1] is 15.9%; in assay [2], 15.9%; in assay [3], 46.5%; in assay [4], 14.8%; in assay [5], 69.2%; in assay [6], 76.3% (active).
Regarding `CNC(C)Cc1ccccc1OC` (stereo not drawn), the growth inhibition in assay [1] was -10.8%; in assay [2] it was -12.4%; in assay [3] it was -1.2%; in assay [4] it was 2.65%; in assay [5], -4.55%; in assay [6], 11.4%.
